40 sequences from the supplement of paper PMC6555819 can be followed below.

The subject of the test is VDR:RXRa (NR concentration 270 nM, RXRa partner concentration 90 nM). The experiment in a line: PBM binding z-score (relative to random genomic background probes); higher = stronger binding; sequences stand for … in GC…GCGATTGACAGCGTAGAATGAAGG
How it is done:
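Protein-binding microarray (Agilent 4x180K custom design, double-stranded 60-nt probes: 5' GC cap, 34-nt variable region, 24-nt constant primer region; full probe sequence given). Purified or IVT nuclear receptor:RXRα heterodimers (3:1 NR:RXRα, mostly 270:90 nM) or homodimers were incubated for 1 h in PBS with 2% milk and no ligand, then detected with Alexa488 antibodies. Fluorescence from o1-orientation probes (~5 replicates averaged) was converted to z-scores against 500 random hg19 background probes. Variable regions are seed direct-repeat (DR0–DR5) sites, all their single-nucleotide variants and half-site ablations.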
In turn, CGTCAAAGTTCAACTAAGGTAACGAAAAGCACGC registered a PBM binding z-score of 4.64.
Sequence AGAACGAGGGCAATAAGTTGATAGCACGGGTGGC displayed a PBM binding z-score of 3.26.
For the sequence CCGACTGGGTCATAAGGTTACCATAAGCCAGCCC, the PBM binding z-score turned out to be 2.81.
As for CTCGAAAGGTCGTGCTCAGGTGAGTAGACCAAAC, the PBM binding z-score is 3.08.
The sequence ATTTGTAGGTTAGCTGGGGTCATTCAGACTAGGC registered a PBM binding z-score of 6.42.
Sequence ACTAGCAGGCCAAGTTTGGGTCAATCAAACAAAG yielded a PBM binding z-score of 0.502.
To ACTATTAGTTGAGTTAGGGCAACCGATACGACGC belongs 0.0394; to GCTGCTAGGTCAGGTTGATCAGCTAACGGGTACG, 0.431; to CTACCAAGGTGAACAAGGGCGTTGATTACTATTC, 4.73.
TCTTGTAGATCAAGCAGGTTAAGAAAGCCTGAGT yielded a PBM binding z-score of 0.61.
On to CCTGCTAGGTCATGGTCAGTTAATCTACAGTATG, for which the PBM binding z-score came to 2.28.
Take GTACCAAGGTGAATAGGGCGTTGATGAGTAGGCG: the PBM binding z-score was -0.176.
GCATATAGGTAATACAAGGTGAGAGTCCGATTGT displayed a PBM binding z-score of 0.351.
With GCTAGTTGGTCAGTAAAAAGTCACACACCGGTCG the figure was 0.0507.
The sequence TCATATAGATAAAAGGTGAAAGTCGGTGTGGTAA registered a PBM binding z-score of 1.35.
In turn, TAGCCTAGGTCATGCGGGCCAGTATCGTGTCGGC showed a PBM binding z-score of 2.81.
For CGTCCAAGGTCAAGGTCCGTGAAAGAGACTCGAA, the PBM binding z-score came to 4.04.
To GGAACGAGGGCAAGTTGATAGCAGAGTTTGATGG belongs 0.688; to CCTAGTTGGTCAGGAGGTCACACATCGGATATGA, 3.76.
The sequence ACAGACAGGTGATGAAGGTAACTCATGCTATCAT displayed a PBM binding z-score of 0.111.
As for ATAGGTAGGTTAGCTGGGGTCATTCAGACTAGGC, the PBM binding z-score stood at 6.28.
Turning to ACAGACAGGTGAGTGAAGGTAACTCGGCTGGACG, the PBM binding z-score is -0.336.
For TCTTGTAGATCAAGGGTTAAGAAAGCCGAAGCCT, the PBM binding z-score is 0.604.
In the case of TCTTGTAGATCAAAGGTAAAGAAAGCCGAAGCCT, the PBM binding z-score stood at 0.385.
In turn, ACTCGGAGGACAAAGGTCAAAGCTACGCCAGTGA displayed a PBM binding z-score of 4.8.
The sequence TCACGGAGGACACGAAAGGTCAGAGCTCGACATC came in with a PBM binding z-score of 3.47.
To CGTCCAAGGTTATAGGAGGTCAGTGAAGACAGAT belongs 4.85.
Take CCGAGTAGATTATGGGGCATTCAGGCAACGGTGA: the PBM binding z-score is -0.214.
In the case of CCTACTGGGCCAAAGGTCATTGGTTCCAATGCTC, the PBM binding z-score worked out at 4.8.
In turn, CCTAGTTGGTCAGGAGGTTACACACCGGATATGA registered a PBM binding z-score of 0.869.
To CTACCAAGGTGAACAAGGTCGTCGATTACTATTC belongs 5.98; to AGTCAAAGTTCATGACGAGGTAACGTAAAGCACG, 4.64; to TCCGACAGGTGAAGGTAACTCAGGTACGCAGTCG, 0.225.
On to TAGCCTAGGTCATTCAGGGGCCAGTTTAGAAAGC, for which the PBM binding z-score was 3.16.
To ACTTACGGGTCAACAAGGTTATAGCACGCGTATA belongs 7.08.
In turn, CTGAGTAGGTTATGGGGCATTCAGGCAACGGTGA gave a PBM binding z-score of 0.0973.
CCTACTGGGCCGTCAGGTCATTGATATCAACGTT registered a PBM binding z-score of 1.32.
Take TGTTGTAGATCAAGCAGGTTAAGAAAGCCTGAGT: the PBM binding z-score was determined as 0.0987.
For the sequence TCGAGTAGGTTACCGATGGGGCATTCAGCTTTCT, the PBM binding z-score is 0.0364.
The sequence TAGCCTAGGTCATTCAGGGGCCTGTATAGAAAGC returned a PBM binding z-score of 2.69.
